Laboratory results: PMC7862700, “An all-to-all approach to the identification of sequence-specific readers for epigenetic DNA modifications on cytosine”

Legend:
Test in all cases: DAPPL (digital affinity profiling via proximity ligation, sequencing); 10 mM Tris-HCl pH 7.5, 50 mM NaCl, 1 mM DTT, 4% glycerol, room temperature, 30 min; GST-TFs on glutathione beads, 16-mer random dsDNA library, 0.1% formaldehyde crosslink after washing; high values mean tight binding
Conditions in all cases: protein: recombinant; tags: N-terminal GST; dsDNA, one strand shown
FLI1 = biological target: T1, FLI1 (Homo sapiens, UniProt Q01543 1-452)
T1 sequence: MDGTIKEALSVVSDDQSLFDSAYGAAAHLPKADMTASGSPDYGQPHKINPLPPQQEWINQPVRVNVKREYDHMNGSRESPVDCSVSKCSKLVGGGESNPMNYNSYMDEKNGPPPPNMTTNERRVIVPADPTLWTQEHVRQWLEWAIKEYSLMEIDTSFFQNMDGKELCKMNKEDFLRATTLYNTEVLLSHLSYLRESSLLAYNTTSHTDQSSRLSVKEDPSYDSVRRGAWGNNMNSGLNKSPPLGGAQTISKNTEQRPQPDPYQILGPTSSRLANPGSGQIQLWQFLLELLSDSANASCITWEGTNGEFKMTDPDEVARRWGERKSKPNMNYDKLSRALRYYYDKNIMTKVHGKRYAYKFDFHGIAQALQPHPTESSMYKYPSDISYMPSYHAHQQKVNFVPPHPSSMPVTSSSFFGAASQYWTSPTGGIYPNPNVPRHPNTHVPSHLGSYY
Summary of the method: (§1)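 Human transcription factors were made in yeast as GST fusions, captured on glutathione beads and barcoded with DNA. With a tag-only sample included, the pool was incubated with 200 nmole of a random double-stranded 16-mer DNA library in Tris/NaCl/DTT/glycerol buffer at room temperature for 30 min, then crosslinked with 0.1% formaldehyde after washing, ligated by proximity, amplified and sequenced. For binding signal, each hexamer's read frequency for a factor is divided by its frequency for the tag-only sample.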

ELK1 = biological target: T2, ELK1 (Homo sapiens, UniProt P19419 1-428)
T2 sequence: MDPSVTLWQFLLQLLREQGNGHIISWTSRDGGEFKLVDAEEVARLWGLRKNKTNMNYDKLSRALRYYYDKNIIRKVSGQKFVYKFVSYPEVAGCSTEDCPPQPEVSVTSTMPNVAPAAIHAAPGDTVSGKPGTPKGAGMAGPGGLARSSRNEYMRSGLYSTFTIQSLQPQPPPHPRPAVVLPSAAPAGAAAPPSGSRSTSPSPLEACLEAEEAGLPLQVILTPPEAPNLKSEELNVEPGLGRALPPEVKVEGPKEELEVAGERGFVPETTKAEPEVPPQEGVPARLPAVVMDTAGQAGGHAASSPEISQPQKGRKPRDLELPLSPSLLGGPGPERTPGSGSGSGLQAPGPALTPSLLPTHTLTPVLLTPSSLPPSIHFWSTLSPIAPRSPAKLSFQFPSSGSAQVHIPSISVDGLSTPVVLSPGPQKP
Summary of the method: as §1

GABPA = biological target: T3, GABPA (Homo sapiens, UniProt Q06546 1-454)
T3 sequence: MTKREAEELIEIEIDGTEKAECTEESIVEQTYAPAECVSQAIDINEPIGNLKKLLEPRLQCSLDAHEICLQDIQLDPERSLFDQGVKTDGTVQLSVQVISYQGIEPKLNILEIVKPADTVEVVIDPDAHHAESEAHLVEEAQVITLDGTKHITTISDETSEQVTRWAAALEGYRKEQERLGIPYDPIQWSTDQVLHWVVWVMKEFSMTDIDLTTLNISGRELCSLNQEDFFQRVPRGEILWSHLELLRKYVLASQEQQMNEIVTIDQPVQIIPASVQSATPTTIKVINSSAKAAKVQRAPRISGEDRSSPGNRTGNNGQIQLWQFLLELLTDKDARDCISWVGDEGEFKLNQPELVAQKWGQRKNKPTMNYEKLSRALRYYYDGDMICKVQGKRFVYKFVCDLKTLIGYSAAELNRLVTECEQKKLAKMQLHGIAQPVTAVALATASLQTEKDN
Summary of the method: as §1

ELF1 = ELF1 (Homo sapiens, UniProt P32519 1-619)
Summary of the method: as §1

EHF = biological target: T4, EHF (Homo sapiens, UniProt Q9NZC4 1-300)
T4 sequence: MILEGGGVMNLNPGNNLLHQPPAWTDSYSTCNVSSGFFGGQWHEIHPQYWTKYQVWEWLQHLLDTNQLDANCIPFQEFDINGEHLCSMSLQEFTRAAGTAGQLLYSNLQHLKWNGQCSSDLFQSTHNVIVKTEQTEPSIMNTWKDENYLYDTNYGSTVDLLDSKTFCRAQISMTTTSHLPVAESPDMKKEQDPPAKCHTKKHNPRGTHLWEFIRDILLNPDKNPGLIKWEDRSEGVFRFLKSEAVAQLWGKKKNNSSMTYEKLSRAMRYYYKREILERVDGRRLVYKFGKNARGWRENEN
Summary of the method: as §1

SPIC = biological target: T5, SPIC (Homo sapiens, UniProt Q8N5J4 1-248)
T5 sequence: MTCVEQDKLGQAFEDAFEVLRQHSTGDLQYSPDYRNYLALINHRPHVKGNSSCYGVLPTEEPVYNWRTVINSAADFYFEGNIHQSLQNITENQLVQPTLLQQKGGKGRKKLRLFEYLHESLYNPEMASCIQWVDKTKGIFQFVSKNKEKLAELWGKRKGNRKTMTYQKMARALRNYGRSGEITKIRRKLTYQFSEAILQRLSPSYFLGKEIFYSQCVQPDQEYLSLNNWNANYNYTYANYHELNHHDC
Summary of the method: as §1

ELF4 = ELF4 (Homo sapiens, UniProt Q99607 1-663)
Summary of the method: as §1

ELK4 = biological target: T6, ELK4 (Homo sapiens, UniProt P28324-2 1-405)
T6 sequence: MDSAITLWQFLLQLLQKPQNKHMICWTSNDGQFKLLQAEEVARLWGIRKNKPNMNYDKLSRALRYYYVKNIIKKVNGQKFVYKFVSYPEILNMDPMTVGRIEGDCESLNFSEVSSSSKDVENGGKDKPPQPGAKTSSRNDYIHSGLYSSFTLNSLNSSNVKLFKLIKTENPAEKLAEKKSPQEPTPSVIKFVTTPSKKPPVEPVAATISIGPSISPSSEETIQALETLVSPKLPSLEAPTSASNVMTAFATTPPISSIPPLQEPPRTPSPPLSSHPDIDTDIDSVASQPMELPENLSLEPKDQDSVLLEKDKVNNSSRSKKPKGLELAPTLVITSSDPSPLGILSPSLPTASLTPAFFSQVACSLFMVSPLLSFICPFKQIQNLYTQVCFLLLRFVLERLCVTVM
Summary of the method: as §1

ETV1 = ETV1 (Homo sapiens, UniProt P50549 1-477)
Summary of the method: as §1

ETV6 = ETV6 (Homo sapiens, UniProt P41212 1-452)
Summary of the method: as §1

Sequence of ETV1 (P50549 whole entry): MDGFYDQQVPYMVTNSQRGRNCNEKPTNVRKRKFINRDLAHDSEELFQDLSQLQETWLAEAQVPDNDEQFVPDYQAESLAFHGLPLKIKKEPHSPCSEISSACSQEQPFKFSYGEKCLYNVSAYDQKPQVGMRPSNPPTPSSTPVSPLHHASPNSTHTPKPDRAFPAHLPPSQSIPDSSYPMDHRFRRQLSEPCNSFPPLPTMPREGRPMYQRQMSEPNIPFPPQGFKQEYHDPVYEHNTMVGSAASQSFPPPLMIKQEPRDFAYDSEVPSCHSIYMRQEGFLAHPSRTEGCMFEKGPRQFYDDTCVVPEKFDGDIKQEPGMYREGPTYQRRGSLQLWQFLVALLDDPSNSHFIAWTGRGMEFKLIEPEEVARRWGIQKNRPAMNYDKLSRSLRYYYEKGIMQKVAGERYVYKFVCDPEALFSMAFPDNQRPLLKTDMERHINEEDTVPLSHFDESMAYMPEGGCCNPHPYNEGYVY
Sequence of ETV6 (P41212 whole entry): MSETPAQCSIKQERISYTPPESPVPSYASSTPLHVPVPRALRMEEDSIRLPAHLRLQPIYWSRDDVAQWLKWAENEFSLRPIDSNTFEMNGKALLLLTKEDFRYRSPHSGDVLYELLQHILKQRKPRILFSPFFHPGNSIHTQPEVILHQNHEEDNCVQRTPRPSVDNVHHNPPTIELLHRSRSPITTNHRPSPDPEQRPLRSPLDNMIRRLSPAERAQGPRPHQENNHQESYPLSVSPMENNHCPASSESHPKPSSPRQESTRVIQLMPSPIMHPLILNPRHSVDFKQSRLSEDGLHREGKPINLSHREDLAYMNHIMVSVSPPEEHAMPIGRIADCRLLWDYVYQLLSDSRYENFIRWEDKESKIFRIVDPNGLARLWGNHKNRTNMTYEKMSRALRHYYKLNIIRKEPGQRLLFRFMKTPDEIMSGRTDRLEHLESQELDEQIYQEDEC
Sequence of ELF1 (P32519 whole entry): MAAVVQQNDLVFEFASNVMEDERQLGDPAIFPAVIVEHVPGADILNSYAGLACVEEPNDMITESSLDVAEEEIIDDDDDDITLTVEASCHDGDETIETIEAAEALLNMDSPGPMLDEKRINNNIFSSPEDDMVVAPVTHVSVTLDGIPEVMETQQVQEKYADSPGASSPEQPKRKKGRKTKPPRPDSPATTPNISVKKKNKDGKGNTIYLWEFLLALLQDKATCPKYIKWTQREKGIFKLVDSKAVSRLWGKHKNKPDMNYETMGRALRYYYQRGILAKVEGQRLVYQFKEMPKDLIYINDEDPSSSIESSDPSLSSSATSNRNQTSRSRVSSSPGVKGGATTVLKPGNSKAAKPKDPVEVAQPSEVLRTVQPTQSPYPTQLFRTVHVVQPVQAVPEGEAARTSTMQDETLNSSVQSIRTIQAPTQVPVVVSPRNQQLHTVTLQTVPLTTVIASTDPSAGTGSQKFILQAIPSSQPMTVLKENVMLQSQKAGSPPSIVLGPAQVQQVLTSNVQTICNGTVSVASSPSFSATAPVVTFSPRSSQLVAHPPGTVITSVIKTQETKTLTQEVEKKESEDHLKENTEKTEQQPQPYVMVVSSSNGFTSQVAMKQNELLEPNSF
Sequence of ELF4 (Q99607 whole entry): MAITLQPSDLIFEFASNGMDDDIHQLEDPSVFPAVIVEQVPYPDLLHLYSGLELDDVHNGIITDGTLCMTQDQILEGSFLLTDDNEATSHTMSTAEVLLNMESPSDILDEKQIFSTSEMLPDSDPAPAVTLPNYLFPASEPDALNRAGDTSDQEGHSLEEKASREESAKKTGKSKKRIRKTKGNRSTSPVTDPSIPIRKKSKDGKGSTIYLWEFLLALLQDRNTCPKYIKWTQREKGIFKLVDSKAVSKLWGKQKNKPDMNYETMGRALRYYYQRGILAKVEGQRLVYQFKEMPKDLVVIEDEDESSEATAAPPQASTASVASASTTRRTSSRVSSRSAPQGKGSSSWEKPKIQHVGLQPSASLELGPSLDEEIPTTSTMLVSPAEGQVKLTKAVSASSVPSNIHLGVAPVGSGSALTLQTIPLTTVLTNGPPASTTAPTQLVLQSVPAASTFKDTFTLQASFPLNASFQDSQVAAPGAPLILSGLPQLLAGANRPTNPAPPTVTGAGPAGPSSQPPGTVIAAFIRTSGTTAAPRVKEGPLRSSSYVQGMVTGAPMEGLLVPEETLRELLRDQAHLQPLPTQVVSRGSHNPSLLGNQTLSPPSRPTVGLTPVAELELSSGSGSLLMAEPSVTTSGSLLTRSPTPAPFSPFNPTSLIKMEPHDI

CGCAAC
binding signal (FLI1): 1.04 fold enrichment (6-mer frequency, TF over GST control)
binding signal (ELK1): 1.08 fold enrichment (6-mer frequency, TF over GST control)
binding signal (GABPA): 1.08 fold enrichment (6-mer frequency, TF over GST control)
binding signal (ELF1): 1.12 fold enrichment (6-mer frequency, TF over GST control)
binding signal (EHF): 1.01 fold enrichment (6-mer frequency, TF over GST control)
binding signal (SPIC): 1.08 fold enrichment (6-mer frequency, TF over GST control)
binding signal (ELF4): 1.06 fold enrichment (6-mer frequency, TF over GST control)
binding signal (ELK4): 1 fold enrichment (6-mer frequency, TF over GST control)
binding signal (ETV1): 1.03 fold enrichment (6-mer frequency, TF over GST control)
binding signal (ETV6): 1.07 fold enrichment (6-mer frequency, TF over GST control)
